Source: PubChem BioAssay AID1159580 (chemical genetic matrix, 2015)
Where “and” joins values, the source holds several entries; their conditions need not be identical. Equal entries are not always repeated. Among all 5,500 compounds or so, about 2,000 (36%) were called active. Not shown: some 18% with an inconclusive outcome. No stated cut-off is given here; in the data, active means normalized growth mostly below about 0.91 (no sharp cut-off); inconclusive means no clear call, values can overlap the other calls; inactive means mostly above about 0.92. Some of the results follow.

Assay: chemical genetic growth profiling, strain panel (AID 1159580);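 further: tested at 20 µM; growth read once vehicle control cultures reached saturation at 30 °C; 1 = growth at the plate median or of vehicle wells; lower values mean less growth of the strain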
Settings: S. cerevisiae deletion strains, growth OD

Measured: normalized growth

CC(C)[C@@H]1CC[C@@H](C)C[C@H]1O
inactive: locus YAL021C, strain ccr4, active compounds read low 0.968 | locus YAL026C, strain drs2, active compounds read low 0.987 | locus YAL030W, strain snc1, active compounds read low 0.984 | locus YBL061C, strain skt5, active compounds read low 1.01 | locus YBR009C, strain hhf1, active compounds read low 0.998 | locus YBR021W, strain FUR4, active compounds read low 1.03 | locus YBR023C, strain chs3, active compounds read low 1.01 | locus YBR171W, strain sec66, active compounds read low 0.973 | locus YBR229C, strain ROT2, active compounds read low 1.01 | locus YBR231C, strain swc5, active compounds read low 0.988 | locus YBR279W, strain paf1, active compounds read low 0.998 | locus YCL011C, strain gbp2, active compounds read low 0.982 | locus YCL016C, strain dcc1, active compounds read low 0.995 | locus YCL029C, strain bik1, active compounds read low 1.01 | locus YCL061C, strain MRC1, active compounds read low 0.986 | locus YCL069W, strain vba3, active compounds read low 0.973 | locus YCR088W, strain abp1, active compounds read low 0.979 | locus YDL005C, strain med2, active compounds read low 0.98 | locus YDL035C, strain GPR1, active compounds read low 1.02 | locus YDL040C, strain nat1, active compounds read low 0.979 | locus YDL074C, strain BRE1, active compounds read low 0.997 | locus YDL101C, strain DUN1, active compounds read low 1.01 | locus YDL134C, strain PPH21, active compounds read low 1.01 | locus YDL185W, strain tfp1, active compounds read low 1.02 | locus YDL192W, strain arf1, active compounds read low 1.02 | locus YDR001C, strain nth1, active compounds read low 0.978 | locus YDR069C, strain doa4, active compounds read low 0.992 | locus YDR101C, strain arx1, active compounds read low 0.996 | locus YDR137W, strain rgp1, active compounds read low 0.898 | locus YDR150W, strain NUM1, active compounds read low 1.01 | locus YDR159W, strain sac3, active compounds read low 0.964 | locus YDR162C, strain NBP2, active compounds read low 1.02 | locus YDR195W, strain ref2 0.986 | locus YDR297W, strain sur2, active compounds read low 0.984 | locus YDR318W, strain mcm21, active compounds read low 1.02 | locus YDR334W, strain swr1, active compounds read low 0.951 | locus YDR335W, strain msn5, active compounds read low 0.984 | locus YDR388W, active compounds read low 1.01 | locus YDR392W, strain spt3, active compounds read low 0.958 | locus YDR502C, strain sam2, active compounds read low 1.01 | locus YEL003W, strain gim4, active compounds read low 0.989 | locus YEL037C, strain rad23, active compounds read low 0.968 | locus YEL061C, strain CIN8 (second series), active compounds read low 0.963 | locus YEL061C, strain CIN8, active compounds read low 1.01 | locus YER015W, strain faa2, active compounds read low 0.996 | locus YER016W, strain bim1, active compounds read low 0.992 | locus YER110C, active compounds read low 1.03 | locus YER111C, strain swi4, active compounds read low 0.961 | locus YER155C, strain BEM2 (second series), active compounds read low 0.94 | locus YER155C, strain BEM2, active compounds read low 1.01 | locus YER167W, strain BCK2, active compounds read low 1.02 | locus YFR010W, strain ubp6, active compounds read low 0.989 | locus YGL078C, strain dbp3, active compounds read low 1.02 | locus YGL086W, strain mad1, active compounds read low 1.01 | locus YGL167C, strain pmr1, active compounds read low 1 | locus YGL173C, strain kem1, active compounds read low 0.999 | locus YGL227W, strain vid30, active compounds read low 0.981 | locus YGL240W, strain doc1, active compounds read low 0.995 | locus YGL248W, strain PDE1, active compounds read low 0.992 | locus YGL253W, strain hxk2, active compounds read low 0.995 | locus YGR078C, strain PAC10, active compounds read low 0.975 | locus YGR135W, strain pre9, active compounds read low 1.04 | locus YGR229C, strain SMI1, active compounds read low 1.03 | locus YGR252W, strain gcn5, active compounds read low 1.03 | locus YHR013C, strain ard1, active compounds read low 1.03 | locus YHR027C, strain rpn1, active compounds read low 0.996 | locus YHR030C, strain SLT2, active compounds read low 1.01 and 0.979 | locus YHR079C, strain IRE1 (second series), active compounds read low 1.01 | locus YHR079C, strain IRE1, active compounds read low 0.991 | locus YHR094C, strain hxt1, active compounds read low 1.02 | locus YHR129C, strain ARP1, active compounds read low 1.01 | locus YHR142W, strain chs7, active compounds read low 0.988 | locus YHR200W, strain rpn10, active compounds read low 1.02 | locus YIL066C, strain RNR3, active compounds read low 0.994 | locus YIL073C, strain SPO22, active compounds read low 1.09 | locus YIL125W, strain kgd1, active compounds read low 1.01 | locus YIR030C, strain dcg1, active compounds read low 1.01 | locus YJL092W, strain hpr5, active compounds read low 0.977 | locus YJL095W, strain BCK1 (second series), active compounds read low 0.986 | locus YJL095W, strain BCK1, active compounds read low 0.972 and 0.985 | locus YJL115W, strain asf1, active compounds read low 0.981 | locus YJL129C, strain trk1, active compounds read low 0.937 | locus YJL134W, strain LCB3, active compounds read low 1.01 | locus YJL154C, strain vps35, active compounds read low 0.972 | locus YJL164C, strain tpk1, active compounds read low 0.998 | locus YJL166W, strain qcr8, active compounds read low 0.986 | locus YJL168C, strain set2, active compounds read low 1.01 | locus YJL187C, strain SWE1 (second series), active compounds read low 0.984 | locus YJL187C, strain SWE1, active compounds read low 0.99 | locus YJR043C, strain POL32, active compounds read low 1.02
